Source: PubChem BioAssay AID493100 (Broad Institute, 2011)
Entries with a potency or affinity are not part of this list. Records with an inconclusive call do not appear. The source made the active and inactive calls.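 How the source made its calls: active means decreasing signal in every run, fitted half-effect dose at most ten times the top valid dose; inconclusive means runs disagree, weak flat effect, or poor curve fit; inactive means every run inactive, signal rises included.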

Test: blockers of SFLLRN-triggered platelet ATP secretion – cell-based, human platelets, luminescence, dry powder, dose response (AID 493100)
Conditions: SFLLRN-induced ATP dense granule secretion; series mostly up to 35 µM

outcome, inactive:
CC(=O)Nc1c(C#N)c(-c2ccccc2)c(C#N)c(=O)n1-c1ccc(C)cc1, O=Cc1ccc(NC(=O)C(F)(F)F)cc1, CCCC(=O)Nc1cccc(NC(=O)c2ccc(C(F)(F)F)cc2)c1, CCCC(=O)Nc1cccc(NC(=O)c2ccc(C)cc2)c1, CCCC(=O)Nc1cccc(NC(=O)c2cccc(S(C)(=O)=O)c2)c1, CC(=O)Nc1cccc(NC(=O)c2cccc(Cl)c2)c1
